From PubChem BioAssay AID1566 (Sanford-Burnham Center for Chemical Genomics, 2009)
The whole screen tested about 290,000 compounds, of which about 1,800 (0.62%) were called active. Cut-off read from the data, not from the text of the source: active = inhibition above about 50%; inactive = the rest. The entries come from a sample that favours actives as a whole.

Experiment: inhibition of NOD2-driven NF-kB reporter – cell-based, luminescence, uHTS, HEK293 (AID 1566)
Conditions: HEK293 NOD2/NF-kB luciferase reporter, at 4 µM, hits give high values

inhibition, inactive:
Cc1cc(N2CCN(c3nc(-c4ccccc4)cs3)CC2)c2ccccc2n1 26.2%
CCn1c(C)c(C(C)=O)c(N2CCN(c3ccc(OC)cc3)CC2)nc1=S 12.6%
c1ccc(-n2ncc3c(N4CCCCC4)ncnc32)cc1 -32.5%
Oc1ccc(Br)cc1CNc1nccs1 -5.1%
CC(C)[C@H](NC(=O)OC(C)(C)C)C(=O)N/N=C/c1cccc2nccnc12 10.5%
CCC(C)c1cc(S(=O)(=O)N2CCOCC2)ccc1OC (configuration not stated) -10.6%
CC1CCN(C(=S)c2cn(Cc3ccccc3F)c3ccccc23)CC1 10.5%
Cc1cccc(NC(=O)CSc2ncnc3sc(C)c(C)c23)n1 36.5%
CCO[C@@H]1OC(C(=O)NCc2ccccc2)=C[C@H](c2ccc(Br)cc2)[C@H]1CCCO -1.4%
Oc1ccc(N=Nc2c(O)ccc3ccccc23)cc1 17%
CN(C)CCNC(=S)NC1CCCCC1 8.6%
CN(C)S(=O)(=O)c1cccc(NC(=O)c2cnccn2)c1 6.9%
Cn1[nH]c(=O)c(Cl)c(Cl)c1=O 10.7%
CCCC(=O)N(CCN1CCOCC1)c1nc2c(C)ccc(C)c2s1 10.7%
Cc1c(C(=O)N2CCN(c3ccccc3)CC2)sc2ncnc(N3CCN(c4ccccn4)CC3)c12 39.4%
COc1ccc(/C=N/N2C(=O)CSC2=S)cc1 -23.8%
Cc1ccccc1NC(=O)N1CCCC(c2nc(-c3ccc(F)cc3)no2)C1 (configuration not stated) 7.4%
CCCCCCn1ccc(=N)cc1 40.3%
COc1ccc(OCC(=O)Nc2cccc(NC(=O)c3ccco3)c2)cc1 1.8%
COc1ccc(-n2c(=S)[nH]c3cc(C(=O)Nc4cccc(C)c4)ccc3c2=O)cc1 -42%
O=C(NCCN1CCOCC1)c1ccccc1N1C(=O)[C@@H]2Cc3c([nH]c4ccccc34)C(c3ccccc3)N2C1=O (some centres not stated) 5.2%
OCCNc1nc(C2CC2)nc2c1nnn2Cc1ccccc1Cl 3.7%
O=C(Nc1ccc(N2CCCC2)cc1)c1cc(Br)ccc1Cl -11.7%
Cc1ccc(S(=O)(=O)N2CCN3CCCC3C2)cc1 (configuration not stated) 17.2%
Cc1ccc(C(=O)Nc2nnc(S(=O)(=O)N3CCCCCC3)s2)cc1 4.6%
COc1ccc(-c2noc(CCC(=O)O)n2)cc1 11.3%
COC(=O)Cc1[nH]n(-c2nc3ccccc3s2)c(=O)c1C(C)=Nc1ccc(Cl)cc1 6.3%
NS(=O)(=O)c1ccc(CCNC(=O)c2ccc3ccccc3n2)cc1 -17.8%
CCOC(=O)N1CCC(N2CCN(Cc3ccc(C)o3)C(CCO)C2)CC1 (configuration not stated) 2.4%
CCC(=O)Nc1cccc2ccccc12 15.5%
Cc1nnc(SCc2nnc(-c3ccc(Cl)cc3)o2)n1-c1ccccc1 -2.6%
COc1cc(/C=C2\SC(=O)N(CCN)C2=O)ccc1OS(=O)(=O)c1cc(C)ccc1C -1.9%
COc1ccc(-c2nc(C#N)c(N3CCN(c4cccc(Cl)c4)CC3)o2)cc1OC 0.1%
Cc1sc2ncnc(N[C@@H](CCC(=O)O)C(=O)O)c2c1C 2.8%
Cc1n[nH]c(=O)nc1NC1CCCCC1 3%
Cc1ccc2cccc(OCC(=O)c3cc(C)n(Cc4ccco4)c3C)c2n1 -10.4%
CCOC(=O)c1c(N)sc(C(=O)N(CC)CC)c1C 2.6%
O=C(Nc1c(-c2ccccc2)nc2ccccn12)c1ccccc1 3.9%
COC(=O)Cc1ccc(NC(=O)c2ccc(NC(=O)c3ccco3)cc2)cc1 0.9%
Cc1cccc(C(=O)NC(=S)Nc2ccc3[nH]c(=O)[nH]c3c2)c1 -10.1%
O=C(N/N=C/c1cn(-c2ccccc2)nc1-c1cccnc1)c1cccnc1 7.5%
CCc1cc2c3c(c1)C(C)CC(C)(C)N3C(=O)C2=O (configuration not stated) 11.8%
Cc1ccc(OCC(=O)c2cc(C)c(C)cc2C)c([N+](=O)[O-])n1 12.2%
Cc1c(/C=N/NC(=O)c2ccc(O)cc2)c2ccccn2c1C(=O)c1ccc(F)cc1 7%
COCCN1CN=C(NS(=O)(=O)c2ccc(C)cc2)NC1 6.3%
CCOC(=O)c1ccc(NC(=O)C2CCCO2)cc1 (configuration not stated) -21.8%
Cc1ccc(C(=O)NCCNc2ccc([N+](=O)[O-])cc2C(F)(F)F)cc1 16.4%
Cc1ccc(-n2nc(C)c3c(=O)[nH]c(C(F)(F)F)nc32)cc1 32.3%
O=c1cc(CSc2nnc(COc3ccc(Cl)cc3)o2)c2ccccc2[nH]1 17.3%
O=C(CCc1n[nH]c(=O)[nH]c1=O)N/N=C/c1ccco1 11.3%
CCC(=O)N1CCN(c2nc(C)nc3sc(C)c(C)c23)CC1 8.8%
CCNC(=S)N1CCN(CC(=O)Nc2ccc(OC)cc2)CC1 -3.6%
COc1cc(/C=C2\SC(=O)N(CC(=O)Nc3ccccc3F)C2=O)cc(Cl)c1O 18.4%
COc1cccc(-c2nc(-c3ccccn3)no2)c1 -16.1%
COc1ccc(NC(=O)c2ccc3c(c2)C(=O)N(Cc2cccnc2)C3=O)c(OC)c1 -3.5%
COc1cc(/C=C2\COC/C(=C\c3ccc(O)c(OC)c3)C2=O)ccc1O 2%
Cc1c(CCC(=O)O)c(=O)oc2c(C)c3occ(-c4ccc(Br)cc4)c3cc12 41%
COc1ccc(C)cc1Nc1n[n+](-c2ccccc2)c(-c2ccc(N(C)C)cc2)s1 8.3%
O=C(CSc1nnnn1C1CCCCC1)NNC(=O)c1ccco1 5.4%
O=C(/C=C/c1cn(-c2ccccc2)nc1-c1cccnc1)N1CCCCC1 10%
Clc1ccc(Nc2nc(N3CCOCC3)nc(N3CCOCC3)n2)cc1Cl 8.7%
Cc1c(CC(=O)N[C@@H](CCCNC(N)=O)C(=O)O)c(=O)oc2cc3oc4c(c3cc12)CCCC4 14.7%
O=C(N/C(=C\c1cccnc1)C(=O)N1CCCCC1)c1cccc(Br)c1 0.3%
C=CCN=C1NN=C(c2ccc3c(c2)OCCO3)CS1 37.7%
CN(c1cc(=O)n2ccccc2n1)C1CCCCC1 -19.5%
Cc1csc(NC(=O)CSc2nnc(NC(=O)COc3ccc(Cl)cc3)s2)n1 -17.3%
COc1cc(S(=O)(=O)N2CCCCCC2)ccc1-n1cnnn1 7.9%
Cn1c(=O)c2c(-c3ccc(OC(F)F)cc3)cc(-c3ccccc3)nc2n(C)c1=O -4.7%
Cc1cc(/C=N/Nc2nc(N)ncc2[N+](=O)[O-])c(C)n1-c1cccc(C(F)(F)F)c1 -78.1%
CCOC(=O)C1CCN(c2ncnc3c2cnn3-c2ccccc2)CC1 1.8%
Cc1cc(C(=O)NCc2cccs2)ccc1[N+](=O)[O-] 0.2%
CCCn1c(SCC(=O)NC2CCCCC2)nnc1-c1ccccn1 22.2%
Cc1cccc(C)c1NC(=S)NCc1ccncc1 7.5%
Nc1ccc(-c2nc3c(Cl)c(N)ccc3[nH]2)cc1 -6.6%
O=C(COc1ccccc1)Nc1ccccc1NS(=O)(=O)c1cccs1 11.6%
CC(=O)Nc1cc2ccccc2oc1=O 9%
COc1sc(SC)cc1/C=N/NC(=O)c1ccncc1 12.3%
O=C(O)/C=C/c1ccc(OCc2cccc(F)c2)cc1 -4.9%

inhibition, active:
CCOC(=O)c1ccc(NC(=O)c2ccc(NC(=O)C3CCCO3)cc2)cc1 (configuration not stated) 51.3%
O=c1c2ccccc2cnn1CCOc1ccccc1 60.4%
CC(C)CCOc1cccc(OCC(=O)Nc2ccncc2)c1 60%
Cc1cccc(-n2ncc3c(N(C)C4CCCCC4)ncnc32)c1 72.3%
O=S(=O)(c1ccccc1)N1CCC(O)(CSc2ccc(Cl)cc2)CC1 56.9%
Cc1ccc(C#N)c(SCc2nnc(-c3ccc(Cl)cc3)o2)n1 67.8%
O=C(N/N=C/c1cc([N+](=O)[O-])ccc1O)c1ccc(COc2ccc3c(c2)CCC3)o1 50.4%
CCOC(=O)CC1C(=O)NCCN1c1nc2c(C)cccn2c(=O)c1/C=C1\SC(=S)N(CC(C)C)C1=O (configuration not stated) 51.8%
C/C(=N\NC(N)=S)C1=CCC2C3CC[C@H]4CC(O)CC[C@]4(C)C3CC[C@]12C (some centres not stated) 54.6%
OCCN(CCO)CC(O)COc1ccc(C23CC4CC(CC(C4)C2)C3)cc1 (configuration not stated) 51.5%
Cc1ncc(CO)c(/C=N/NC(=O)c2ccc(Br)cc2)c1O 51.6%
CC(=O)c1ccc(S(=O)(=O)N(C)C(C)CCc2ccco2)cc1 (configuration not stated) 54.3%
O=[N+]([O-])c1ccc(-c2c(O)c3ccccc3c3nc4ccccc4nc23)cc1 58.6%
C=CCc1cccc(/C=N/NC(=O)C[n+]2ccccc2)c1O 53.2%
